# From PubChem BioAssay AID1347048 (National Center for Advancing Translational Sciences (NCATS), 2019)
# About 1,200 (1.6%) of roughly 76,000 compounds were called active. Not shown: some 4% with an inconclusive outcome. Calls come from the whole dose curve. The entries come from a sample that favours actives as a whole. Entries that show only a call come without a potency.
# Molecular target: Atrial natriuretic peptide receptor 1 (Homo sapiens) (UniProt P16066)
# Experiment: Natriuretic polypeptide receptor (hNpr1) antagonism - Primary qHTS; note: nearly all actives have a fitted effect of over 60% in size
# Conditions: HEK293 hNpr1 GloSensor cGMP, ANP-stimulated luminescence; series mostly up to 46.3 µM
# How it was run: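 Compound pre-incubated 30 min at room temperature on GloSensor-loaded HEK293 cells stably carrying hNpr1 and the pGS-40F cGMP biosensor. Stimulation uses hNppA at 0.1 nM final; luminescence is taken at baseline and 20 min post-agonist.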
# Potency is the fitted concentration of half-maximal effect.
# Atrial natriuretic peptide receptor 1 (Homo sapiens), sequence (P16066 whole entry, looked up): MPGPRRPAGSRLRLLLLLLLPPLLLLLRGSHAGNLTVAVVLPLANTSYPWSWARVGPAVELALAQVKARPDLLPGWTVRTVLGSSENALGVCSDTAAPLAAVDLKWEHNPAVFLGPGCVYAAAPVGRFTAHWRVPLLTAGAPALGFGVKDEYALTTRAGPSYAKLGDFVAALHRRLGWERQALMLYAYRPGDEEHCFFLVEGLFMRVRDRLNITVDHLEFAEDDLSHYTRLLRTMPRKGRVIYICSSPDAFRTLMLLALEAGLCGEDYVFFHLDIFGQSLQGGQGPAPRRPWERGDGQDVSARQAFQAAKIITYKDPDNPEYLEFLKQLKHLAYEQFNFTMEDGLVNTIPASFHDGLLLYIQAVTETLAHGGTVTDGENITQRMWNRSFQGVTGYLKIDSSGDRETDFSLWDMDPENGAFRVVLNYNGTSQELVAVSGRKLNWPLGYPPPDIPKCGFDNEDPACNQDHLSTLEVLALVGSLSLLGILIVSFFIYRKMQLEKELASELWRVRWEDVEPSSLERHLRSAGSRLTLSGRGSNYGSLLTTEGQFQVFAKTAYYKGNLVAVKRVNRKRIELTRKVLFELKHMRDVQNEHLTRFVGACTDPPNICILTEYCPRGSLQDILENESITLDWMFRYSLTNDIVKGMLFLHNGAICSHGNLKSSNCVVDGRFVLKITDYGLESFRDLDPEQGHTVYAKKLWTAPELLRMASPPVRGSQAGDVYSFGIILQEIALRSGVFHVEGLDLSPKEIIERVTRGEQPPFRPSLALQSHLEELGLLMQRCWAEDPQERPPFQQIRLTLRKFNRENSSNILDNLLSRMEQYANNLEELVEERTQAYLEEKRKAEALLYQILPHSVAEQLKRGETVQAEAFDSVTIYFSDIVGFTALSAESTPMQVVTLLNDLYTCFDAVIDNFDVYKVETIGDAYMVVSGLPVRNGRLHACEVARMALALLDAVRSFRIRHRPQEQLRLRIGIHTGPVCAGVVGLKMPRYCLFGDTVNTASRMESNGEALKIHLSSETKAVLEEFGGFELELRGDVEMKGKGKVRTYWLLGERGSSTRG
row,Compound,Potency
1,CCOc1cccc(-c2nnc(CCC(=O)NCCC(C)C)c(=O)[nH]2)c1,inactive
2,CN(C)c1cccc(-c2cnc(Nc3cnccn3)c3c2CCO3)c1,inactive
3,O=C(NCC1CC1)c1nc2c(o1)CCN(CCc1ccccc1)CC2,inactive
4,Cc1ccc2c(c1)nc1n2[C@@H](CNS(=O)(=O)c2ccccc2)COC1,31.6 µM (active)
5,O=C(Cc1cccnc1)N1CCCC(c2nc(CCOCC3CCCC3)no2)C1 (configuration not stated),inactive
6,CCOc1ccccc1C(=O)N1CCC(c2n[nH]c(=O)n2-c2ccc(C)cc2)CC1,inactive
7,Oc1ccc(-c2ccc(-c3nc(CCc4ccccc4)no3)cn2)cc1,inactive
8,COc1ccc(CN2C(=O)COC[C@H]2C(=O)Nc2ccc(C(C)C)cc2)c(OC)c1,inactive
9,Cc1ccoc1C(=O)N1CCC(C2CCN(Cc3cccc(F)c3F)CC2)C1 (configuration not stated),inactive
10,CC1=NS(=O)(=O)N(C)C=C1C(=O)OCc1nc(-c2ccc(C)cc2)no1,10 µM (active)
11,Cc1nn2c(c1-c1ccccc1-c1ccccc1)N(CC1CC1)CCC2,2.82 µM (active)
12,O=C(C1CC1)N1CCCC(c2noc(COc3ccccc3F)n2)C1 (configuration not stated),inactive
13,O=C(Nc1ccccc1)O[C@@H]1CO[C@H]2[C@@H]1OC[C@@H]2NS(=O)(=O)c1cccc2cccnc12,inactive
14,Cc1ccc2c(c1)nc1n2[C@@H](CNC(=O)c2ccccc2)COC1,inactive
15,Cc1cc(NC(=O)c2ccc3c(c2)OCCN(CCC(F)(F)F)C3)ccc1F,inactive
16,COc1ccc(C2Cn3nnc(C(=O)N4CCC(C(=O)NCc5ccc(C)cc5)CC4)c3CO2)cc1 (configuration not stated),inactive
17,O=C(COc1ccc(F)cc1)NC1CCN(c2cn[nH]c(=O)c2)CC1,inactive
18,COc1ncccc1Nc1cnc2ccc(N3CCOCC3)nn12,inactive
19,O=C(c1ccncc1)N1CCC(Oc2ccccc2)C1 (configuration not stated),inactive
20,O=C(Nc1ccc(F)cc1)c1ccc2ccnn2c1,inactive
21,CC(C)(CC(=O)O)CC(=O)N[C@H]1CO[C@H]2[C@@H]1OC[C@@H]2n1nnnc1-c1ccccc1,inactive

row,Compound,Potency
1,Cc1ccc2nc3n(c2c1)[C@@H](CNC(=O)COc1ccccc1)COC3,inactive
2,COc1cccc(N2CC3(COCC2=O)CN(c2ccc(C(F)(F)F)cn2)C3)n1,inactive
3,Cc1ccc(OCc2nc(C3CCN(C(=O)CCc4nc5ccc(Cl)cc5[nH]4)CC3)no2)cc1,11.2 µM (active)
4,CN(C)C(=O)c1n[nH]c2c1CN(C(=O)c1cccc(C(F)(F)F)c1)CC2,inactive
5,O=C(c1ccoc1)N1CCN(C(=O)c2nnn3c2COC(c2ccc(Cl)cc2)C3)CC1 (configuration not stated),inactive
6,CC(C)CCN1CCC2(CC1)C(=O)NCN2Cc1ccc(Cl)cc1,inactive
7,O=C(C1CC1)N1CCC2(CC1)C(=O)NCN2Cc1ccc(Cl)cc1,inactive
8,Cn1cnc(S(=O)(=O)N2CCCC(Cc3noc(-c4cnccn4)n3)C2)c1 (configuration not stated),inactive
9,COc1ccc(CN2C(=O)CO[C@H]3CN(C(=O)C4CC4)C[C@H]32)cc1,inactive
10,N#Cc1cccc(CN2CCC(C3=NC(O)c4cc(F)ccc4N3)CC2)c1 (configuration not stated),8.91 µM (active)
11,CCn1c2c(c(=O)n1-c1ccccc1)CCN(C(=O)COc1ccccc1)C2,inactive
12,CCOc1ccccc1C(=O)NCc1nnc2cc(-c3nc(C)no3)ccn12,inactive
13,Fc1ccc(-c2cnc3n[nH]c(-c4ccc5c(c4)OCO5)c3n2)cc1,inactive
14,COc1ccc(-c2onc(C)c2C(=O)NCCC(c2ccccc2)c2ccccc2)cc1,inactive
15,CC(=O)NC1(C)CN(Cc2ccc(-c3ccc4c(ccn4C)c3)s2)C1,8.91 µM (active)
16,O=C(NC(C(=O)N1CCCCC1)C1CCN(C(=O)c2ccc(Cl)cc2)CC1)c1ccccc1 (configuration not stated),inactive
17,COc1cccc(NC(=O)Cn2c(N(C)Cc3ccccc3)nc(C)cc2=O)c1,10 µM (active)
18,COc1ccc(-c2cc(N3CCN(C(=O)c4cc(OC)cc(OC)c4)CC3)n[nH]2)cc1,inactive
19,CN(CCc1cn[nH]c1)c1ccc(-c2nc(-c3ccccc3F)no2)cn1,8.91 µM (active)
20,CN(Cc1ccccc1)C(=O)C1(C)CCCc2cnc(Nc3cccnc3)nc21 (configuration not stated),inactive
21,CN(C)c1cccc(-c2cnc(Nc3ccc(N4CCOCC4)cc3)c3c2CCO3)c1,25.1 µM (active)

row,Compound,Potency
1,O=c1[nH]c(C2CCN(Cc3ccccc3)CC2)nc2ccc(F)cc12,inactive
2,CCCNc1cc(N2CCC(CCC(=O)NCc3ccc(Cl)cc3)CC2)ncn1,inactive
3,O=C(c1cccnc1)N1CCC(Cc2nc(C3CCOCC3)no2)CC1,inactive
4,Cc1ccc(C2=NC3(CCN(C(=O)c4ccc(C#N)cc4)CC3)ON2)cc1,inactive
5,COc1cccc(C(=O)N2CCC(Cc3nc(-c4cnccn4)no3)CC2)c1,inactive
6,CN1CCN(C(=O)C(C)(C)Oc2nn(Cc3cccc(Cl)c3)c3ccccc23)CC1,15.8 µM (active)
7,COc1ccc(CN2CCN(c3noc(C(C)C)n3)CC2CCO)cc1C (configuration not stated),inactive
8,Cc1ccc(C2Cn3nnc(C(=O)N4CCN(C(=O)COc5cccc(C)c5)CC4)c3CO2)cc1 (configuration not stated),inactive
9,O=C(c1ccc(-c2ccc(N3CCCCC3)nc2)cc1)N1CCOCC1,inactive
10,CC(C)(C)CC(=O)N1CC[C@H](NC(=O)Nc2ccc(F)cc2F)[C@H]1C(=O)N[C@H](Cc1ccccc1)C(N)=O,inactive
11,CN(C)C(=O)C1CN(C(=O)Nc2ccc(F)cc2F)CC12CCOCC2 (configuration not stated),inactive
12,COc1cccc(CNC(=O)Cn2c(N(C)Cc3ccccc3)nc(C)cc2=O)c1OC,15.8 µM (active)
13,O=C(C1CCCC1)N1CCC2(CCCCO2)CC1,inactive
14,COc1ccc(-c2nc(C3CC(=O)N(c4ccc(F)c(Cl)c4)C3)no2)cc1OC (configuration not stated),inactive
15,Cc1cccc(OCC(=O)N2CCN(c3cc(C(F)(F)F)nc(C)n3)CC2)c1,inactive
16,O=C(Nc1ccc(Oc2ccccc2)cc1)O[C@@H]1CO[C@H]2[C@@H]1OC[C@@H]2NS(=O)(=O)c1cccs1,12.6 µM (active)
17,COc1ccc(-c2cn3c(n2)CO[C@@H](CNCc2ccc(F)c(F)c2)C3)cc1,inactive
18,Cc1cc(F)ccc1NC(=O)CCC1CCCN(C(=O)c2ccc(Cl)s2)C1 (configuration not stated),inactive
19,CCNc1cc(N2CCC(CCC(=O)Nc3ccc(C)cc3C)CC2)ncn1,inactive
20,O=C(c1ccccc1)N1CCC(C(=O)N2CCC(Cc3nc(-c4ccc(F)cc4)no3)CC2)CC1,11.2 µM (active)
